Experimental data published in PubChem BioAssay (EPA / NIEHS).
Calls of active or inactive are those of the source. Rule for the calls: active = hit-call score of the fitted dose curve at least 0.9, where 1 is the maximum; inactive = score below 0.9.

Experiments:
Conditions in all cases: mRNA level, 48 h; actives raise or lower the signal
[1] = read-out: CYP3A5 (gene 1577); assay: LTEA_HepaRG_CYP3A5: Life Technologies and Expression Analysis (LTEA) Assay for CYP3A5 using HepaRG (AID 2283493)
In short: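 mRNA levels were quantified by qRT-PCR on Fluidigm arrays and normalized to three housekeeping genes. Differentiated HepaRG cells received 48 h exposure (top 100 uM, half-log steps, 0.5% DMSO vehicle, duplicate); bidirectional fitting versus DMSO.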

[2] = read-out: Fatty Acid-Binding Protein 1 (FABP1), FABP1 (gene 2168); assay: LTEA_HepaRG_FABP1: Life Technologies and Expression Analysis (LTEA) Assay for Fatty Acid-Binding Protein 1 (FABP1) using HepaRG (AID 2283494)
In short: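 Values reflect bidirectional concentration-response fitting of FABP1 mRNA change against 0.5% DMSO controls. Human HepaRG cultures received eight half-log doses (top 100 uM) for 48 h; expression quantified by TaqMan qRT-PCR with housekeeping-gene normalization.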

[3] = read-out: Cytochrome P450 4A22 (Homo sapiens) (UniProt Q5TCH4); assay: LTEA_HepaRG_CYP4A22: Life Technologies and Expression Analysis (LTEA) Assay for Cytochrome P450 4A22 (CYP4A22) using HepaRG (AID 2283495)
In short: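 qRT-PCR of CYP4A22 mRNA (Fluidigm TaqMan, normalized to three housekeeping genes) after 48 h chemical exposure of HepaRG cells; 8-point half-log series, top 100 uM, 0.5% DMSO vehicle. Bidirectional curve fitting vs DMSO baseline.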

[4] = read-out: Cytochrome P450 7A1 (Homo sapiens) (UniProt P22680); assay: LTEA_HepaRG_CYP7A1: Life Technologies and Expression Analysis (LTEA) Assay for Cytochrome P450 7A1 (CYP7A1) using HepaRG (AID 2283496)
In short: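 HepaRG, 48 h exposure, 8-pt half-log series from 100 uM, 0.5% DMSO vehicle, duplicates. Readout: TaqMan qRT-PCR mRNA vs three housekeeping genes; bidirectional curve fit against DMSO baseline.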

[5] = read-out: Glutathione S-Transferase (GSTA2), GSTA2 (gene 2939); assay: LTEA_HepaRG_GSTA2: Life Technologies and Expression Analysis (LTEA) Assay for Glutathione S-Transferase (GSTA2) using HepaRG (AID 2283497)
In short: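 Oxidative-stress marker GSTA2 is quantified by TaqMan qRT-PCR in HepaRG cultures treated 48 h across an eight-point range to 100 uM. Expression is normalized to endogenous controls and compared with 0.5% DMSO vehicle.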

[6] = read-out: Glutamate-cysteine ligase catalytic (GCLC), GCLC (gene 2729); assay: LTEA_HepaRG_GCLC: Life Technologies and Expression Analysis (LTEA) Assay for Glutamate-cysteine ligase catalytic (GCLC) using HepaRG (AID 2283498)
In short: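 Oxidative-stress marker GCLC is measured as mRNA change in human HepaRG liver cells after 48 h chemical treatment in 0.5% DMSO, eight concentrations from 100 uM. Activity is fitted bidirectionally against vehicle.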

[7] = read-out: growth arrest and DNA damage 45 (GADD45G), GADD45G (gene 10912); assay: LTEA_HepaRG_GADD45G: Life Technologies and Expression Analysis (LTEA) Assay for growth arrest and DNA damage 45 (GADD45G) using HepaRG (AID 2283499)
In short: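 Differentiated human HepaRG cells in serum-free induction medium were exposed for 48 h to 8 half-log concentrations up to 100 uM in 0.5% DMSO, in duplicate. GADD45G mRNA was measured by TaqMan qRT-PCR, normalised to ACTB, GAPDH and POLR2A, and fitted bidirectionally against DMSO.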

[8] = read-out: Glutathione S-transferase M3 (GSTM3), GSTM3 (gene 2947); assay: LTEA_HepaRG_GSTM3: Life Technologies and Expression Analysis (LTEA) Assay for Glutathione S-transferase M3 (GSTM3) using HepaRG (AID 2283501)
In short: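 Differentiated HepaRG cells in serum-free induction medium were exposed in duplicate for 48 h to 8 half-log concentrations up to 100 uM in 0.5% DMSO. GSTM3 mRNA was measured by TaqMan qRT-PCR, normalized to ACTB/GAPDH/POLR2A, and fitted bidirectionally versus DMSO.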

[9] = read-out: Heat shock 70 kDa protein 1 (HSPA1A), gene 3303; assay: LTEA_HepaRG_HSPA1A: Life Technologies and Expression Analysis (LTEA) Assay for Heat shock 70 kDa protein 1 (HSPA1A) using HepaRG (AID 2283502)
In short: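 HSPA1A expression measured by qRT-PCR with ACTB/GAPDH/POLR2A normalization; curves fitted in both directions relative to DMSO vehicle. Exposure: 48 h in HepaRG cells, duplicate 8-point half-log series from 100 uM, 0.5% DMSO, serum-free induction medium.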

[10] = read-out: Hypoxia-inducible factor 1-alpha (Homo sapiens) (UniProt Q16665); assay: LTEA_HepaRG_HIF1A: Life Technologies and Expression Analysis (LTEA) Assay for Hypoxia-inducible factor 1 (HIF1A) Trancription factor using HepaRG (AID 2283503)
In short: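 HIF1A transcript level read by qRT-PCR (ACTB, GAPDH, POLR2A normalization) after 48 h chemical exposure of HepaRG cultures. Eight half-log concentrations, top 100 uM, 0.5% DMSO vehicle, duplicates; bidirectional curve fit against DMSO baseline.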

[11] = read-out: 3-Hydroxy-3-Methylglutaryl-CoA Synthase 2 (HMGCS2), HMGCS2 (gene 3158); assay: LTEA_HepaRG_HMGCS2: Life Technologies and Expression Analysis (LTEA) Assay for 3-Hydroxy-3-Methylglutaryl-CoA Synthase 2 (HMGCS2) using HepaRG (AID 2283504)
In short: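 Differentiated human HepaRG cells were exposed in duplicate for 48 h in serum-free induction medium to eight concentrations (top 100 uM, half-log steps, 0.5% DMSO). HMGCS2 mRNA was quantified by TaqMan qRT-PCR, normalised to ACTB, GAPDH and POLR2A, then fitted bidirectionally against DMSO.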

[12] = read-out: HGF (gene 3082); assay: LTEA_HepaRG_HGF: Life Technologies and Expression Analysis (LTEA) Assay for Hepatocyte Growth Facto (HGF) using HepaRG (AID 2283505)
In short: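 Differentiated human HepaRG cells in serum-free induction medium were exposed in duplicate for 48 h to eight concentrations (top 100 uM, half-log steps, 0.5% DMSO). HGF mRNA was quantified by qRT-PCR, normalized to ACTB, GAPDH and POLR2A.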

[13] = read-out: Insulin Like Growth Factor 1 (IGF1), IGF1 (gene 3479); assay: LTEA_HepaRG_IGF1: Life Technologies and Expression Analysis (LTEA) Assay for Insulin Like Growth Factor 1 (IGF1) using HepaRG (AID 2283506)
In short: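 Expression measured by TaqMan qRT-PCR on a Fluidigm array, with three housekeeping genes for normalisation, after 48 h treatment of HepaRG cells. Top concentration 100 uM with half-log steps, 0.5% DMSO vehicle, bidirectional fit.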

[14] = read-out: Intercellular Adhesion Molecule 1 (ICAM1), ICAM1 (gene 3383); assay: LTEA_HepaRG_ICAM1: Life Technologies and Expression Analysis (LTEA) Assay for Intercellular Adhesion Molecule 1 (ICAM1) using HepaRG (AID 2283507)
In short: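 Differentiated HepaRG cells in serum-free induction medium were exposed in duplicate for 48 h to eight half-log concentrations up to 100 uM in 0.5% DMSO. Transcript levels were measured by qRT-PCR normalized to ACTB, GAPDH and POLR2A; bidirectional fits relative to DMSO.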

[15] = read-out: Insulin-like growth factor-binding protein 1 (IGFBP1), IGFBP1 (gene 3484); assay: LTEA_HepaRG_IGFBP1: Life Technologies and Expression Analysis (LTEA) Assay for Insulin-like growth factor-binding protein 1 (IGFBP1) using HepaRG (AID 2283508)
In short: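 Differentiated human HepaRG cells in serum-free induction medium were exposed in duplicate for 48 h to eight concentrations, top 100 uM with half-log dilutions, in 0.5% DMSO. Transcript levels came from qRT-PCR normalised to ACTB, GAPDH and POLR2A, fitted bidirectionally against DMSO.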

[16] = read-out: Interleukin 6 (IL6), IL6 (gene 3569); assay: LTEA_HepaRG_IL6: Life Technologies and Expression Analysis (LTEA) Assay for Interleukin 6 (IL6) using HepaRG (AID 2283509)
In short: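 Changes in IL6 mRNA, up or down relative to 0.5% DMSO controls, were derived from concentration-response curves in human HepaRG cells treated for 48 h at up to 100 uM, with ACTB, GAPDH and POLR2A as normalizers.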

[17] = read-out: Interleukin 6 Receptor (IL6R), IL6R (gene 3570); assay: LTEA_HepaRG_IL6R: Life Technologies and Expression Analysis (LTEA) Assay for Interleukin 6 Receptor (IL6R) using HepaRG (AID 2283510)
In short: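 IL6R transcript level by qRT-PCR after 48 h chemical exposure (8-point, half-log, max 100 uM, 0.5% DMSO vehicle) of HepaRG cells in serum-free induction medium. Normalized to three housekeeping genes; curves fitted in both directions relative to DMSO.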

[18] = read-out: Potassium channel subfamily K member 1 (KCNK1), KCNK1 (gene 3775); assay: LTEA_HepaRG_KCNK1: Life Technologies and Expression Analysis (LTEA) Assay for Potassium channel subfamily K member 1 (KCNK1) using HepaRG (AID 2283511)
In short: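 Human HepaRG cultures receive test chemicals for 48 h in 0.5% DMSO, top concentration 100 uM with half-log dilutions. Induction or suppression of KCNK1 mRNA relative to DMSO is derived by bidirectional fitting of qRT-PCR data.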

[19] = read-out: Keratin 19 (KRT19), KRT19 (gene 3880); assay: LTEA_HepaRG_KRT19: Life Technologies and Expression Analysis (LTEA) Assay for Keratin 19 (KRT19) using HepaRG (AID 2283512)
In short: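 Differentiated human HepaRG cells, plated 48 h, were exposed in duplicate for 48 h in serum-free induction medium to eight half-log concentrations up to 100 uM in 0.5% DMSO. KRT19 mRNA was quantified by qRT-PCR, normalized to ACTB, GAPDH and POLR2A, and fitted bidirectionally versus DMSO.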

[20] = read-out: JUN Transcription Factor, JUN (gene 3725); assay: LTEA_HepaRG_JUN: Life Technologies and Expression Analysis (LTEA) Assay for JUN Transcription Factor using HepaRG (AID 2283513)
In short: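 mRNA measured by TaqMan qRT-PCR after 48 h chemical exposure of HepaRG cultures; normalization to three housekeeping genes. Duplicate eight-point half-log curves from 100 uM in 0.5% DMSO; gain or loss fitted against DMSO baseline.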

Sequence of Hypoxia-inducible factor 1-alpha (Homo sapiens) (Q16665 whole entry, looked up): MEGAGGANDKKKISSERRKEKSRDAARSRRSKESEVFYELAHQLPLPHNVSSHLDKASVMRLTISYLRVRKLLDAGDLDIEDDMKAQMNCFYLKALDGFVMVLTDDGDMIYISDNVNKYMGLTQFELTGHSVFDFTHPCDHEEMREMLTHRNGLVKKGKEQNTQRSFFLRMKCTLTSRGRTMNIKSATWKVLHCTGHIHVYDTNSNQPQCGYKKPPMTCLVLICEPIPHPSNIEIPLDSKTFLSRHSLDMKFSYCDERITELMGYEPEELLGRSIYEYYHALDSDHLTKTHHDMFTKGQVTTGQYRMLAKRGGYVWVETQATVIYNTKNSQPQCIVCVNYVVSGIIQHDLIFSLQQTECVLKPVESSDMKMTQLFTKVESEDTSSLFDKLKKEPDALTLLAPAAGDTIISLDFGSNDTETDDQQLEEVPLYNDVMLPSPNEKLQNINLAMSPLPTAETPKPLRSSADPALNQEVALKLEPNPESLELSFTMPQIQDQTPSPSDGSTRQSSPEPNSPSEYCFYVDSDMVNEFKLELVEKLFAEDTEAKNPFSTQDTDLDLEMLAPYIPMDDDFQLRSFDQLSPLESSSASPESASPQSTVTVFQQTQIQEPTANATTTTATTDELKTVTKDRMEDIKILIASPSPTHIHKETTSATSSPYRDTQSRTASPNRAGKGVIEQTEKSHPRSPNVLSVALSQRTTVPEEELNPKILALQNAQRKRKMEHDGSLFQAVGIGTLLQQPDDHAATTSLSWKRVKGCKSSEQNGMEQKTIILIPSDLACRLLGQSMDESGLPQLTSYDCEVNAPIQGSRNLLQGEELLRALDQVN

CCC(=O)C(CC(C)N(C)C)(c1ccccc1)c1ccccc1 (stereo not given)
outcome [1]: inactive | outcome [2]: inactive | outcome [3]: inactive | outcome [4]: inactive | outcome [5]: inactive | outcome [6]: inactive | outcome [7]: inactive | AC50 [8]: 36.2 µM (active) | outcome [9]: inactive | outcome [10]: inactive | AC50 [11]: 36.2 µM (active) | outcome [12]: inactive | outcome [13]: inactive | outcome [14]: inactive | outcome [15]: inactive | outcome [16]: inactive | outcome [17]: inactive | outcome [18]: inactive | AC50 [19]: 18.9 µM (active) | outcome [20]: inactive

NC(=O)O
outcome [1]: inactive | outcome [2]: inactive | outcome [3]: inactive | outcome [4]: inactive | outcome [5]: inactive | outcome [6]: inactive | outcome [7]: inactive | outcome [8]: inactive | outcome [9]: inactive | outcome [10]: inactive | outcome [11]: inactive | outcome [12]: inactive | outcome [13]: inactive | outcome [14]: inactive | outcome [15]: inactive | outcome [16]: inactive | outcome [17]: inactive | outcome [18]: inactive | outcome [19]: inactive | outcome [20]: inactive
